The record followed here is PubChem BioAssay (NCATS).

Structures are written as SMILES. Where “and” joins values, the source holds several entries; their conditions need not be identical. Equal values may be shown once. Results filed as inconclusive are left out. Calls of active or inactive are those of the source. Calls come from the whole dose curve; as a rule, active = well fitted inhibition curve with a large enough effect; inconclusive = small, poorly fitted or top-dose-only effect; inactive = flat fitted curve, though single readings scatter.
% is set by controls: 0 for no effect and ±100 for the full control effect; potency is the fitted concentration of half-maximal effect.

The subject of this assay is KB-3-1. In words: Cytotoxic Profiling of Annotated Libraries Using Quantitative High-Throughput Screening (AID 1296008). Note: nearly all actives have a fitted effect of over 60% in size. The following applies: Five cell lines viability, CellTiter-Glo ATP luminescence, 48-72 h; max response: stronger effect = lower value. An excerpt: Cell-based phenotypic screening is a commonly used approach to discover biological pathways, novel drug targets, chemical probes and high-quality hit-to-lead molecules. Many hits identified from high-throughput screening campaign are ruled out through a series of follow-up potency, selectivity/specificity, and cytotoxicity assays. Prioritization of molecules with little or no cytotoxicity for a more in-depth downstream evaluation influence the future direction of projects, so cytotoxicity profiling of the screening libraries at early stage is essential for increasing the likelihood of candidate success. […] For the annotated library, we also examined the primary targets and mechanistic pathways regularly associated with cell death. To our knowledge, this is the first study to use high-throughput screening to profile large libraries for cytotoxicity assessment in both normal and cancer cell lines. In summary, the results generated here constitutes a valuable resource for the scientific community and provides insight on identifying cytotoxic compounds with particular mechanisms of action, and prioritizing compounds with suitable cytotoxicity profile for further evaluation.
A pintool (Kalypsys) was used to transfer 23 nL of compound solution to the 1536-well assay plates. After 48 or 72 hr incubation at 37 degree Celsius, 5% CO2 and 95% humidity, 2.5 uL of CellTiter-Glo (Promega) was dispensed into each well using a dispenser (Aspect Automation, St. Paul, MN) with solenoid valves (Lee Valves, Westbrook CT). Plates were left at room temperature for 10 min before imaging the ATP-coupled luminescence using a ViewLux microplate imager (PerkinElmer, Waltham, MA).
For orientation: ATP-based viability assays read luminescence as a measure of living cells.
In the case of `CCCCCCCCCCCC(=O)[O][Sn]([CH2]CCC)([CH2]CCC)[O]C(=O)CCCCCCCCCCC`, the max response was -5.63% (inactive).
With `CC[C@H]1OC(=O)[C@H](C)C(=O)[C@H](C)[C@@H](O[C@@H]2O[C@H](C)C[C@H](N(C)C)[C@H]2O)[C@](C)(OC)C[C@@H](C)C(=O)[C@H](C)[C@H]2N(CCCCn3cnc(-c4cccnc4)c3)C(=O)O[C@]12C`, the max response was 6.09% (inactive) and 49.1% (inactive).
For `CN(C)c1ccc(C(=C2C=CC(=[N+](C)C)C=C2)c2ccccc2)cc1`, the max response is -1.13% (inactive).
For the compound `O=C(O)[C@H](O)[C@@H](O)[C@H](O)[C@H](O)CO`, the max response was 1.75% (inactive) and -7.15% (inactive).
Consider `CC(=O)SCC(CC(=O)c1ccc(C)cc1)C(=O)O` (stereo unspecified), for which the compound was called inactive.
Take `Cc1ccc(C(=O)c2ccc(CC(=O)O)n2C)cc1`: the max response is -6.96% (inactive).
For the compound `O=C(CS)Nc1ccccc1`, the max response was -19% (inactive).
With `Cc1c(N)c(=O)n(-c2ccccc2)n1C`, the max response was -14.7% (inactive).
On to `CN1[C@@H]2CC[C@H]1CC(OC(c1ccccc1)c1ccccc1)C2` (stereo partly specified), for which the max response is -4.67% (inactive) and 6.16% (inactive) and -6.04% (inactive); the call was inactive.
On to `N=C(N)N`, for which the max response is -12.6% (inactive).
Regarding `CC(=O)[C@]1(O)Cc2c(O)c3c(c(O)c2[C@@H](O[C@H]2C[C@H](N)[C@H](O)[C@H](C)O2)C1)C(=O)c1c(O)cccc1C3=O`, the Potency was 4.61 µM (active) and 5.17 µM (active).
With `CCNC(=O)[C@H]1O[C@@H](n2cnc3c(N)nc(NCCc4ccc(CCC(=O)O)cc4)nc32)[C@H](O)[C@@H]1O`, the max response is 2.49% (inactive).
Take `CCCOC(=O)c1ccc(O)cc1`: the max response was -6.63% (inactive) and -13.7% (inactive).
Regarding `Nc1ccc(O)c(C(=O)O)c1`, the max response is 2.58% (inactive).
Turning to `CO[C@@]1(NC(=O)Cc2cccs2)C(=O)N2C(C(=O)O)=C(COC(N)=O)CS[C@@H]21`, the max response is -24.9% (inactive) and -6.96% (inactive).
Still for that read-out and setting: with `CC1(C)S[C@@H]2[C@H](NC(=O)[C@H](N)c3ccc(O)cc3)C(=O)N2[C@H]1C(=O)O` the figure was 11.9% (inactive) and 8.22% (inactive); with `O=C(O)/C=C/C(O)c1ccc(Cl)cc1` (stereo unspecified), -6.79% (inactive).
As to `COc1cc2c3cc1Oc1cc(ccc1O)C[C@@H]1c4c(cc(OC)c(O)c4Oc4ccc(cc4)C[C@@H]3N(C)CC2)CC[N+]1(C)C`, the max response was -2.77% (inactive).
For `O=C(Nc1ccc2[nH]ncc2c1)C1CCC1`, the max response was -1.12% (inactive).
Turning to `CCCCCCCCCCCCCCCC(=O)OC(C)C`, the max response was 12.9% (inactive).
On the same count and under the same terms, with `Nc1nc2ccc([N+](=O)[O-])cc2s1` the figure was -15.7% (inactive).
Regarding `O=C(O)CC1CC(c2ccccc2)=NO1` (stereo unspecified), the compound was called inactive.
For `C=CCCCCCCCCC(=O)O`, the max response was 1.18% (inactive).
`CC1(C)S[C@@H]2[C@H](NC(=O)[C@H](NC(=O)N3CCN(S(C)(=O)=O)C3=O)c3ccccc3)C(=O)N2[C@H]1C(=O)O`: the compound was classed as inactive and the max response was 1.37% (inactive).
For `CC(C(=O)O)c1ccc(C(=O)c2ccccc2)s1` (stereo unspecified), the max response is 0.65% (inactive).
`CC(=O)O[C@H]1C[C@@]2(C)[C@@H](C[C@@H](O)[C@H]3[C@@]4(C)CC[C@@H](O)[C@@H](C)[C@@H]4CC[C@@]32C)/C1=C(\CCC=C(C)C)C(=O)O`: the compound was called inactive and the max response is -11.2% (inactive).
As to `COc1ccc(/C=C/C(=O)Nc2ccccc2C(=O)O)cc1OC`, the max response is -5.53% (inactive) and 8.2% (inactive).
Turning to `Cc1onc(-c2c(F)cccc2Cl)c1C(=O)N[C@@H]1C(=O)N2[C@@H]1SC(C)(C)[C@@H]2C(=O)O`, the max response is 3.63% (inactive) and 6.4% (inactive); the compound was called inactive.
Regarding `c1ccc2sc(SN3CCOCC3)nc2c1`, the max response is 0.575% (inactive).
As for `CCC1C(=O)OCC1Cc1cncn1C` (stereo unspecified), the max response is -11.4% (inactive).
With `C#CC1(O)CC[C@H]2[C@@H]3CCC4=CCCC[C@@H]4[C@H]3CC[C@@]21C` (stereo partly specified), the max response was -2.21% (inactive).
Turning to `CN(C)CCn1nnnc1SCC1=C(C(=O)O)N2C(=O)[C@@H](NC(=O)Cc3csc(N)n3)[C@H]2SC1`, the max response was -1.99% (inactive).
As for `C=CCN1C(=O)C(CC(C)C)NC1=S` (stereo unspecified), the max response was 11.7% (inactive) and 6.26% (inactive).
`Cc1ccc2c(n1)Oc1ccc(C(C)C(=O)OCC(=O)N(C)C)cc1C2` (stereo unspecified): the max response is -21.6% (inactive) and -9.27% (inactive).
Turning to `CC(N)C(=O)OC(C)(C)Cc1ccc(Cl)cc1` (stereo unspecified), the max response was 3.19% (inactive).
As for `COc1cc(CNC(=O)CCCC/C=C/C(C)C)ccc1O`, the max response is -0.699% (inactive) and the outcome was inactive.
